Compound activity as filed in PubChem.
PLAP act = activators of human placental alkaline phosphatase | P05187 | purified PLAP enzyme, luminescent substrate read-out; active compounds read high | activation fold at 20 µM | 96,000 compounds, 1.2% hits | AID 696; in the data active = activation fold above about 2
Target sequence (P05187 whole entry, looked up): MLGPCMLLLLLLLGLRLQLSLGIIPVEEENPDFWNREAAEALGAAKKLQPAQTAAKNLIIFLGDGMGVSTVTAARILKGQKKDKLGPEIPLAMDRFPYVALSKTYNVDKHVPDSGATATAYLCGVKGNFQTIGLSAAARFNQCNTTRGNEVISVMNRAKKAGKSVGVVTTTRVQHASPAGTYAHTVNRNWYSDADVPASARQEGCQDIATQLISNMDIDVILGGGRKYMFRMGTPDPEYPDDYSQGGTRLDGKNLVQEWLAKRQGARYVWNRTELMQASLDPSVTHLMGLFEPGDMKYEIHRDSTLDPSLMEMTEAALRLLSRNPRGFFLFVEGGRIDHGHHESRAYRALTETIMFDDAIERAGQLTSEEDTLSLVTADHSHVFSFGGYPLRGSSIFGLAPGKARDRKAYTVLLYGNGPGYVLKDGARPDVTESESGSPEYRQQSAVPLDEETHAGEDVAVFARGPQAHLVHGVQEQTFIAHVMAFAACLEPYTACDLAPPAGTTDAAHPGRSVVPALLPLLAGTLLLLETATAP
CD11b adhes enh = CD11b/CD18-fibrinogen binding enhancement | P05107+P11215 | K562 CD11b/CD18 adhesion to fibrinogen, ATPlite luminescence | activation, % at 10 µM | 93,000 compounds, 0.07% hits | AID 1499;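 active = 10 µM primary screen giving 50% or more activity, confirmed by 40% or more on retest at that dose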
HePTP inhibitor = human HePTP phosphatase inhibition. P35236. recombinant HePTP phosphatase activity, OD absorbance. inhibition, % at 20 µM. 110,000 compounds, 0.64% hits. AID 521; in the data active = inhibition above about 50%
CD11b adhes inh = CD11b/CD18-fibrinogen binding inhibition; P05107+P11215; K562 CD11b/CD18 adhesion to fibrinogen, ATPlite luminescence; Mn2+ added to activate the integrin; inhibition, % at 10 µM; 93,000 compounds, 0.54% hits; AID 1497;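 active = primary inhibition of 50% or more at 10 µM, then 40% or more on retest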
Hits are given with their value; – = inactive; · = no result shown. The list is not random: actives were taken first. Their share in the collection is about 1.5%.

SMILES | PLAP act | CD11b adhes enh | HePTP inhibitor | CD11b adhes inh
CC(=O)C1=C(O)C(=O)N(CCN2CCNCC2)C1c1ccc(Cl)cc1 (centres undefined) | · | · | – | ·
CCOCCCn1c(-c2ccc(Cl)cc2)n[nH]c1=S | 2.4 | – | · | –
O=C(c1ccccc1)c1cn[nH]c1-c1ccccc1O | 2.2 | – | · | –
CCC(C)(C)n1nnnc1CN1CCC(c2nc3ccc(C)cc3[nH]2)CC1 | 2.3 | – | – | –
O=C1C(Cl)=C(N2CCCCC2)C(=O)N1c1ccccc1 | – | – | – | –
Cc1cc2nc(C3CCN(Cc4nnnn4Cc4ccccc4)CC3)[nH]c2cc1C | 2.4 | · | · | ·
Cc1cccc(NC(=O)c2ccccc2O)c1C | – | – | – | –
O=C(N/N=C\c1ccccn1)C1COc2cc3ccccc3cc2O1 (centres undefined) | 2 | · | · | ·
Cc1ccc(C2Nc3ccc4ncccc4c3C3=C2C(=O)CC(C)(C)C3)cc1 (centres undefined) | · | · | – | ·
COc1ccc(NC(=O)NCCCN2CCN(c3cc(C)ccc3C)CC2)cc1 | 2 | – | – | –
COc1ccc(NC(=O)CSc2nnc(Cc3ccccc3)o2)c(OC)c1 | 2.3 | – | – | –
C=C(C)Cn1c(Sc2nc3ccccc3[nH]2)nc2c1c(=O)[nH]c(=O)n2C | 2.1 | – | – | –
Cc1csc(NC(=O)c2nc3nc(C)cc(C)n3n2)n1 | 2.1 | – | – | –
Nc1nc(SCc2nc3scc(-c4cccs4)c3c(=O)[nH]2)n[nH]1 | 2.5 | – | – | –
CCOC(=O)c1c(NC(=O)CSc2nnnn2-c2ccc(OC)cc2)sc(C)c1C | – | – | · | 63.4
O=C(CCC1CCCCC1)Nc1ncn[nH]1 | 2 | – | – | –
O=S(=O)(Nc1ccnc2ccccc12)c1ccccc1 | · | · | – | ·
CC(=O)c1sc(Nc2nc3ccc(F)cc3s2)nc1C | 2.3 | – | – | –
CC(=O)c1ccc(-n2nnnc2SCC(=O)NNC(=O)c2ccco2)cc1 | 2.2 | · | · | ·
O=C1CC(NCc2ccncc2)C(=O)N1c1ccc(Cl)cc1 (centres undefined) | – | – | – | –
CC1CCN(C(=O)COc2ccccc2F)CC1 | – | – | – | –
CC(=O)c1cccc(NC(=O)CN(C2CCCCC2)S(C)(=O)=O)c1 | – | – | – | –
CC1=C(C(=O)OCc2ccccc2)C(c2cccc(Cl)c2Cl)C2=C(CCCC2=O)N1 (centres undefined) | · | · | – | ·
O=[N+]([O-])c1ccc(-c2ccc(N=Cc3nc(-c4ccccc4)oc3O)cc2)cc1 | · | · | – | ·
CCOC(=O)c1ccc(NC(=O)CN(c2ccccc2OCC)S(=O)(=O)c2ccccc2)cc1 | · | · | 103.9 | ·
SMILES | PLAP act | CD11b adhes enh | HePTP inhibitor | CD11b adhes inh
CCOc1cccc(C=Nc2cccc3nsnc23)c1O | · | · | – | ·
O=C(CCCN1C(=O)c2ccccc2C1=O)Nc1ccccc1C(=O)N1CCCC1 | · | · | – | ·
CCN1CCN(Cc2cccc(Oc3ccccc3)c2)CC1 | 2.2 | – | · | –
Cc1ccc(C(=O)O)cc1NC(=O)C1CCCCC1C(=O)O (centres undefined) | · | · | – | ·
O=C(Nc1ccccc1O)c1ccccc1O | – | – | – | 69.2
Cc1cc(O)ccc1N=Cc1ccc(N2CCOCC2)cc1 | · | · | – | ·
COCCn1c(SCc2nc3sc(C(=O)OC)c(C)c3c(=O)[nH]2)nc2ccccc21 | – | – | – | –
O=C(c1ccco1)c1coc2ccc(Cl)cc2c1=O | · | · | – | ·
COc1ccc(C2c3c(-c4cc(Cl)c(C)cc4O)n[nH]c3C(=O)N2Cc2cccnc2)cc1OC (centres undefined) | – | – | – | –
Cc1n[nH]c(=S)n1/N=C/c1ccc(-c2ccccc2[N+](=O)[O-])o1 | 2 | – | · | –
CC[n+]1c(/C=C2\C=C(C)CC(C)C2)sc2ccccc21 (centres undefined) | – | – | · | 59.2
COc1ccccc1N1C(=O)/C(=C\c2ccc(Cl)cc2Cl)SC1=S | · | · | – | ·
CC1=NN(C(=O)c2ccc(Cn3nc(C)cc3C)o2)C(O)(C(F)(F)F)C1 (centres undefined) | 2.2 | – | · | –
CCOC(=O)c1csc(NC(=O)CSc2nnnn2-c2ccc(OC)cc2)n1 | – | – | – | –
Cc1cc(C)c2oc(-c3ccc(C)c(NC(=O)c4ccc([N+](=O)[O-])cc4Cl)c3)nc2c1 | · | · | – | ·
CCN1CCN(Cc2cccc(Oc3ccc(Cl)cc3)c2)CC1 | – | – | · | –
CCNC(=S)NNC(=O)c1cc(-c2cccc(C)c2)nc2ccccc12 | – | – | · | 59.5
